# High-throughput results: PubChem BioAssay, National Center for Advancing Translational Sciences (NCATS)
# Hits are enriched below; roughly 19% of the tested compounds scored in any of these assays.
# IL-1B inflam inh: blocks inflammasome-driven IL-1 beta release; THP-1 LPS/ATP IL-1B secretion, AlphaLISA, 16 h; stronger effect = lower value; activity change, % at 57.5 µM; hit rate 4.7% among 360,000; AID 743279; in the data active = activity change below about -50%; inconclusive = mostly about -30% to -49%; also: % is scaled to controls: 0 for no effect and ±100 for the full control effect
#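 Secreted IL-1B measured by AlphaLISA bead assay after 16 h compound exposure of THP-1 cells; compounds (final up to 57.5 uM) added 1 h before LPS (250 ng/mL) and ATP (1.25 mM) stimulation; lower signal means less secretion.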
# TDP1 block: inhibitors of human tyrosyl-DNA phosphodiesterase TDP1; Q9NUW8; recombinant TDP1, AlphaScreen DNA substrate cleavage; Potency, µM (doses to about 130 µM), for inactives: top-dose activity change, negative = inhibition, hits mostly inhibitors; hit rate 0.28% among 350,000; AID 485290; also: potency is read from the fitted curve at half-maximal effect; % is scaled to controls: 0 for no effect and ±100 for the full control effect; nearly all actives have a fitted effect of over 40% in size
# Target sequence (Q9NUW8 whole entry, looked up): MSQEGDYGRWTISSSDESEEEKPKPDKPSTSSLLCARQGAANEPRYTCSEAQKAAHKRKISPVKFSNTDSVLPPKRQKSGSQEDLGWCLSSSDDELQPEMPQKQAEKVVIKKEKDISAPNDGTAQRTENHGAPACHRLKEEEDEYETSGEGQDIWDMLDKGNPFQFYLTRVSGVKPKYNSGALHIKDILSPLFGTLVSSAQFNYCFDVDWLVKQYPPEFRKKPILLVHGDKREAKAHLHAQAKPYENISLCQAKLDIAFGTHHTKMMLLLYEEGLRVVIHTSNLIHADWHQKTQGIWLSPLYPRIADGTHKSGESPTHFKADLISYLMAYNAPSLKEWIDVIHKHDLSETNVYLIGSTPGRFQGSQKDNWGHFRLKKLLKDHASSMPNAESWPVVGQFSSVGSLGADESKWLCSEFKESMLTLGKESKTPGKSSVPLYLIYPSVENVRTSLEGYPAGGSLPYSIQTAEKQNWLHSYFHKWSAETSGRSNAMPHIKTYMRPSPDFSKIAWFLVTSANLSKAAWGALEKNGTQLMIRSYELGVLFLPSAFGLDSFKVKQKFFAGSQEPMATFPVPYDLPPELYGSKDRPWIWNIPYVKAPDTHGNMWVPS
#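 Steps: enzyme plus compound, 15 min RT; add biotin/phosphotyrosine-FITC oligonucleotide (15 nM final), react 5 min; add donor/acceptor beads (10 ug/ml final), 10 min; read AlphaScreen. Tdp1 at 1 nM final.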
# DT40 TDP1 no CPT: qHTS for Inhibitors of human tyrosyl-DNA phosphodiesterase 1 (TDP1): qHTS in cells in absence of CPT. hit rate 15% among 420,000. Potency, µM (series often up to 46.2 µM), for the others: top-dose activity change, negative = growth inhibition, usual class: inhibitors. AID 686978, 2013. DT40 Tdp1-/- hTDP1 cells, no CPT, ATP luminescence, 48 h; also: potency is read from the fitted curve at half-maximal effect; % is scaled to controls: 0 for no effect and ±100 for the full control effect; nearly all actives have a fitted effect of over 55% in size
#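 Readout: luminescence from CellTiter-Glo after 30 min in the dark at RT. Cells: DT40 Tdp1-/- with stable hTDP1, 400/well. Exposure: compounds alone, ≥48 hr, 37 °C.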
# DT40 TDP1 CPT: growth inhibition of DT40 Tdp1-/-;hTDP1 cells with camptothecin (screen for TDP1 inhibitors); chicken DT40 Tdp1-/-;hTDP1 cells + 20 nM CPT, ATP luminescence, 48 h; Potency, µM (series often up to 46.2 µM), for the others: at the top dose activity change, negative = growth inhibition, hits mostly inhibitors; hit rate 12% among 420,000; AID 686979; also: potency is read from the fitted curve at half-maximal effect; % is scaled to controls: 0 for no effect and ±100 for the full control effect; nearly all actives have a fitted effect of over 55% in size
#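 Chicken DT40 Tdp1-/- cells stably complemented with human TDP1 were seeded at 400 cells/well in medium containing 20 nM camptothecin, exposed to pin-transferred compounds, and grown at 37 °C for at least 48 hr. Viability was read as ATP luminescence.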
# HepG2 tox: kills HepG2 cells in TGF-b inhibitor counter-screen; HepG2 CAGA-GFP viability, ATP luminescence, 18 h; Potency, µM (titrated, usually from 46.1 µM), inactives show at the highest dose activity change, negative = cytotoxicity, hits mostly cytotoxic; hit rate 0.76% among 410,000; AID 588856; also: potency is read from the fitted curve at half-maximal effect
#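 HepG2 CAGA-GFP cells (1000/well, DMEM with 1% FBS) received compound, then TGF-beta at 500 pg/mL final, and were incubated 18 hours at 37 degrees C. Viability was read by CellTiter-Glo luminescence. Media-only wells were set as complete cell-killing and DMSO as no toxicity.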
# TGFb inhibitor: inhibitors of TGF-b signaling; HepG2 CAGA-GFP TGF-b/SMAD3 reporter, GFP fluorescence, 18 h; TGF-beta stimulated, 500 pg/mL final; Potency, µM (doses to about 46.1 µM), for the others: at the highest dose activity, negative = inhibition, most hits filed as inhibitors; hit rate 1.2% among 410,000; AID 588855; also: potency is read from the fitted curve at half-maximal effect; % is scaled to controls: 0 for no effect and ±100 for the full control effect; nearly all actives have a fitted effect of over 65% in size
#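 Inhibition of TGF-beta-driven CAGA-GFP reporter expression in HEPG2 cells is measured by cellular GFP fluorescence after 18 h stimulation with 500 pg/mL recombinant TGF-beta in 1% FBS medium at 37 degrees C.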
# An asterisk follows results filed as active; ? = inconclusive; · = not tested or not shown; ! = not confirmed by another sample; [ ] = remark or other dose. Unless noted, calls follow the shape of the dose curve; as a rule, active = well fitted curve in the direction sought with a large enough effect; inconclusive = small, poorly fitted or top-dose-only effect, or another doubt; inactive = no such curve, though single readings can be large; an effect the other way counts as inactive or inconclusive.
SMILES,IL-1B inflam inh,TDP1 block,DT40 TDP1 no CPT,DT40 TDP1 CPT,HepG2 tox,TGFb inhibitor
CCC(C)(C)NC(=O)CN(Cc1ccc(F)cc1)C(=O)CCC(=O)Nc1ccccn1,-12,13%,-18%,-4%,-2%,3%
CCN1C(=NCc2cccc(C(F)(F)F)c2)N[C@@H](c2cccc(C(F)(F)F)c2)C(C(=O)OC)=C1C,·,·,5µM*,4.5µM*,-106%,3.5µM*
CCOC(=O)C1=CCN(S(=O)(=O)c2ccccc2C(=O)OC)C1c1ccc(Cl)cc1 (centres undefined),-24,·,18µM*,21µM*,-8%,-25%
CCc1nnc(NC(=O)c2ccc(-c3ccc(C(C)=O)cc3)o2)s1,?,-4%,5%,-16%,-1%,-8%
Cc1ccc(C)c(N2CCN(C(=O)c3cc(S(=O)(=O)N4CCC(C)CC4)cn3C)CC2)c1,·,5%,?,16µM*,-3%,?
O=C(NCc1nnnn1-c1ccc(F)c(F)c1)c1ccc2c(c1)OCO2,-13,·,-22%,-25%,3%,17%
O=C(C[n+]1cccc(Br)c1)c1ccc2c(c1)CCCC2,·,·,?,?,-25%,-10%
COc1ccc(NS(=O)(=O)c2ccc(C)c(NC(=O)NC3CCCCC3)c2)cc1,-74*,-3%,?,?,26%,-10%
CC(=O)O[C@]1(C)CC[C@]23CC1C(C)(C)C2CC[C@@H]3C (some centres undefined),·,-5%[56.1 µM],15%,-7%,·,·
C/C(=N\Nc1nnc2c3ccccc3n(C)c2n1)c1ccc(C)o1,-65*,6%,?,-18%,-20%,-28%
COc1cccc(CNC(=O)Cn2ncn3nc(-c4cccs4)cc3c2=O)c1OC,·,3%,-19%,-21%,0%,-25%
CCOC(=O)C1(CCOC)CCN(Cc2nc(C(C)C)cs2)CC1,38,-2%,26µM*,?,-13%,18%
CCOCc1c(C(=O)OCC(=O)Nc2ccccc2C(N)=O)oc2ccccc12,22,-2%[56.1 µM],?,?,-3%,4%
Cc1cc(Cl)c(S(=O)(=O)Nc2ccc3c(c2)OCCO3)cc1OCC(=O)NC1CCCCC1,-53*,4%,?,?,-10%,-23%
CCc1cccc(NC(=O)c2c(N3CCCC3=O)c3cc(C)ccc3n2C)c1,·,6%,·,·,-37%,?
Fc1ccccc1-c1nc(N2CCCCC2)c2ccccc2n1,-6,-5%,?,?,-12%,-18%
CCN1/C(=C/C(C)=O)Sc2ccc(OC)cc21,1,2%,13µM*,7.1µM*!,-14%,5%
CCOc1ccc(CSC(=N)N)cc1[N+](=O)[O-],-97*,2%,?,23µM*,-15%,0%
Cc1cccn2c(=O)cc(CSc3nnc(NC(=O)COc4ccccc4)s3)nc12,·,·,-13%,4%,-1%,2%
COc1ccc(C(=O)Nc2ccc(-c3cc4ccccc4oc3=O)c(C)c2)cc1Br,·,-3%[12.3 µM],?,?,-3%,-8%
O=C(COc1ccccc1)Nc1cccc(-c2ccc(N3CCOCC3)nn2)c1,-14,·,9.2µM*,?,-53%,-1%
O=C(CCc1ccccc1)NC(NC(=S)Nc1ccc(Br)cc1)C(Cl)(Cl)Cl (centres undefined),-2,5%,23µM*,23µM*,-47%,?
COc1ccc(N(CC(=O)N2CCN(c3ccccc3)CC2)S(=O)(=O)c2ccccc2)cc1,-6,·,18µM*,16µM*,2%,2%
CCOc1ccccc1C(=O)NCc1nc2cccnc2n1Cc1ccc(C)cc1,·,4%,16µM*,18µM*,-12%,-34%
C[C@H](CO)N1C[C@H](C)[C@@H](CN(C)S(=O)(=O)c2ccccc2)Oc2ccc(NC(=O)NC3CCCCC3)cc2C1=O,-1,0%,21µM*,?,-4%,-2%
SMILES,IL-1B inflam inh,TDP1 block,DT40 TDP1 no CPT,DT40 TDP1 CPT,HepG2 tox,TGFb inhibitor
Clc1ccccc1-c1nn2c(COc3ccccc3)nnc2s1,-20,4%,-25%,-19%,-1%,13%
COc1ccc2cc(C(C)CO)ccc2c1 (centres undefined),·,13%[56.1 µM],·,·,·,·
COc1ccc(NC(=O)c2ccccn2)cc1S(=O)(=O)N1CCOCC1,-15,3%,?,-18%,-1%,-12%
O=C(Nc1cccc([N+](=O)[O-])c1)NN1CCCCCC1,?,·,18µM*,?,-22%,?
Cc1ccc(S(=O)(=O)NCCC(=O)NCc2ccc3c(c2)OCO3)cc1C,-9,6%,-2%,-11%,2%,-1%
O=C(CC12CC3CC(CC(C3)C1)C2)N/N=C/c1ccncc1,-14,4%,?,?,-15%,-13%
CCN(c1ccccc1)S(=O)(=O)c1cccc(C(=O)N2CCN(S(=O)(=O)c3ccccc3)CC2)c1,-3,0%,?,?,-1%,-29%
Cn1c(=O)[nH]c(=O)c2c1nc(N1CCN(c3ccccc3)CC1)n2CCSc1ncccn1,-7,-3%,10µM*,?,-16%,3%
CCc1ccc(C(=O)c2cn(CC(=O)Nc3cc(OC)ccc3OC)c3ccc(Cl)cc3c2=O)cc1,·,6%,?,?,1%,1%
CCCc1nnc(SCC(=O)NC2CCCCC2)n1CCOC,13,·,-13%,8%,-30%,-15%
Cc1ccc(C)c(NC(=O)Cn2c(=O)n(Cc3ccccc3)c(=O)c3oc4ccccc4c32)c1,·,8%,5.8µM*,4.6µM*,-25%,7%
Cc1cccc(CC(=O)Nc2ccc3nc(N4CCC(C)CC4)cc(C)c3c2)c1,·,6%,15µM*,21µM*,1%,-2%
COCCNC(=S)N/N=C/c1ccc(-c2ccc([N+](=O)[O-])cc2)o1,16,5%,-30%,?,-31%,1%
CCc1ccc(CNC(=O)c2ccc3c(Cl)c4c(nc3c2)CCCC4)cc1,·,5%,23µM*,?,6%,0%
O=[N+]([O-])c1cc([N+](=O)[O-])c2cc3ccccc3nc2c1,-102*,·,0.52µM*,0.26µM*,-2%,?
